Laboratory results: PubChem BioAssay (EPA / NIEHS)
Several values for one entry are separate records, joined by “and”; a condition that tells them apart may be missing. Equal entries are not always repeated. Where a structure was tested more than once in an assay, its records may differ in their call. Activity calls are given as the source filed them. The calls were made as follows: active = hit-call score of the fitted dose curve at least 0.9, where 1 is the maximum; inactive = score below 0.9.

What was measured:
[1] = ATG_E_Box_CIS: Attagene CIS-FACTORIAL HepG2 Assay for human Enhancer Box (E-box) (AID 2282936); conditions: HepG2 E-box cis-reporter transcription, actives raise or lower the signal
In short: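 Transiently transfected HepG2, endogenous TF-driven reporters, 24 h dosing. Readout: RT-PCR plus capillary electrophoresis of fluorescent reporter fragments. Gain or loss of signal fitted bidirectionally against DMSO baseline.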

[2] = ATG_M_61_CIS: Attagene CIS-FACTORIAL HepG2 Assay for M61 Transcription Factor (Internal Marker) (AID 2282937); conditions: HepG2 Attagene CIS-FACTORIAL M61 internal marker reporter; actives raise or lower the signal
In short: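 Cells were transfected with reporter units under cis-regulatory promoters, treated with chemicals for 24 h, then lysed for RNA. Reporter transcripts were quantified by RT-PCR and capillary electrophoresis, and activity was fitted bidirectionally against DMSO.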

[3] = ATG_EGR_CIS: Attagene CIS-FACTORIAL HepG2 Assay for human Early Growth Response 1 (EGR1) (AID 2282938); conditions: HepG2 Attagene CIS-FACTORIAL EGR reporter mRNA; actives raise or lower the signal
In short: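 Endogenous TF activity in HepG2 liver cells was gauged through cis-promoter reporter constructs transiently transfected. After 24 h dosing, reporter mRNA was quantified by RT-PCR and capillary electrophoresis, and curves fitted in both directions versus DMSO.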

[4] = ATG_M_19_CIS: Attagene CIS-FACTORIAL HepG2 Assay for M19 Transcription Factor (Internal Marker) (AID 2282939); conditions: HepG2 Attagene CIS-FACTORIAL M19 internal marker reporter; actives raise or lower the signal
In short: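 HepG2, MRTU transient transfection, 24 h dosing. Total RNA → RT-PCR → 6-FAM primer extension → HpaI digest → CE fluorescence. Bidirectional curve fit, DMSO negative control.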

[5] = ATG_ERE_CIS: Attagene CIS-FACTORIAL HepG2 Assay for Estrogen Response Element (ERE) (AID 2282940); conditions: HepG2 ERE cis-reporter, Attagene RNA transcript; actives raise or lower the signal
In short: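 After a 24 h chemical treatment, RNA from reporter-transfected HepG2 cells is reverse-transcribed, PCR-amplified and fluorescently labelled. Fragments separated by capillary electrophoresis give reporter signal; DMSO serves as negative control.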

[6] = ATG_Ets_CIS: Attagene CIS-FACTORIAL HepG2 Assay for human Erythroblast Transformation Specific (ETS) (AID 2282941); conditions: HepG2 ETS cis-reporter transcription, actives raise or lower the signal
In short: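 Endogenous transcription factor activity read as reporter mRNA via RT-PCR and capillary electrophoresis, with gain or loss fitted bidirectionally against DMSO. Human HepG2 liver cells, transiently transfected CIS reporter constructs, 24 h exposure.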

[7] = target: Hepatocyte nuclear factor 3-beta (Homo sapiens) (UniProt Q9Y261); assay: ATG_FoxA2_CIS: Attagene CIS-FACTORIAL HepG2 Assay for human Forkhead box A2 (FOXA2) (AID 2282942); conditions: HepG2 cis-reporter transcription factor activity, 24 h; actives raise or lower the signal
In short: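 Endogenous transcription factor activity was read in HepG2 cells carrying transiently transfected cis-promoter reporter units. After 24 h dosing, reporter mRNA was quantified by RT-PCR and capillary electrophoresis, and values fitted bidirectionally versus DMSO.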

[8] = ATG_FoxO_CIS: Attagene CIS-FACTORIAL HepG2 Assay for human Forkhead box O (FoxO) (AID 2282943); conditions: HepG2 Attagene cis-reporter, FoxO element, mRNA; actives raise or lower the signal
In short: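 Read-out: fluorescence of 6-FAM-labelled reporter cDNA fragments resolved by capillary electrophoresis. Transiently transfected HepG2 cells were dosed for 24 h; activity fitted in both directions relative to DMSO controls.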

[9] = ATG_GATA_CIS: Attagene CIS-FACTORIAL HepG2 Assay for human GATA Binding Protein (AID 2282944); conditions: HepG2 GATA cis-element reporter, Attagene multiplex mRNA; actives raise or lower the signal
In short: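 Cells: HepG2, transiently transfected with cis-regulated reporter transcription units. Exposure: 24 h. Detection: RT-PCR plus capillary electrophoresis of FAM-labeled fragments. Analysis: bidirectional, DMSO as baseline.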

[10] = ATG_GLI_CIS: Attagene CIS-FACTORIAL HepG2 Assay for human Zinc Finger Protein GLI1 (AID 2282945); conditions: HepG2, Attagene cis-factorial reporter mRNA, GLI element; actives raise or lower the signal
In short: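 Transiently transfected HepG2 cells report endogenous transcription factor activity via cis-element-driven reporter units. After 24 h compound exposure, reporter mRNA was measured by RT-PCR with capillary electrophoresis; bidirectional fitting against DMSO baseline.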

Measured: AC50

Chain of Hepatocyte nuclear factor 3-beta (Homo sapiens) (Q9Y261 whole entry, looked up): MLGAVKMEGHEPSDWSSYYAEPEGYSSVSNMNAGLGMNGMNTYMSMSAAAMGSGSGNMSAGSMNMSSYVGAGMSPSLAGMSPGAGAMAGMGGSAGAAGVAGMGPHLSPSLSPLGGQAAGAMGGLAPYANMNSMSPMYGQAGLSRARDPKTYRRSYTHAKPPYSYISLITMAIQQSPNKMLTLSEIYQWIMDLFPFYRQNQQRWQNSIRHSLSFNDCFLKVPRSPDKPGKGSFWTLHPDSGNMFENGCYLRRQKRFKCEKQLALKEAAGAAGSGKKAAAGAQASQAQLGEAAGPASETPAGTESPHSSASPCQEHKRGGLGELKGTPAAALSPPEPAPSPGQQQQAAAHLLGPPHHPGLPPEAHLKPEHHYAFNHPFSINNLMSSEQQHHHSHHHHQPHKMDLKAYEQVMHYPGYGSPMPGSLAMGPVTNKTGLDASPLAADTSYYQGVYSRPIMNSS

COc1cccc([C@H](O)C2CCN(CCc3ccc(F)cc3)CC2)c1OC
active: [1] 100 µM
inactive: all other assays above

CCCCOC(=O)c1ccc(O)cc1
active: [1] 138 µM | [6] 157 µM | [10] 125 µM
inactive: [1] | [2] | [4] | [6] | [7] | [8] | [10]

O=C(O)c1ccccc1-n1cc(C(=O)O)c(=O)c2cc(Nc3c(F)cc(F)cc3Cl)c(Cl)cc21
not listed: [3]
inactive: all other assays above

c1ccc(C[n+]2cccc3ccccc32)cc1
active: [5] 74.1 µM
not listed: [3] | [9]
inactive: all other assays above

CC(C)(C)c1cc(/C=C2\SC(N)=NC2=O)cc(C(C)(C)C)c1O
active: [3] 8.13 µM
inactive: all other assays above

CCN(CC)C(=O)c1cc(S(=O)(=O)Cc2ccccc2)c(N2CCC(c3ccccc3)CC2)cc1N(CC)CCN(C)C
not listed: [3] | [9]
inactive: all other assays above

c1ccc2ccccc2c1
not listed: [3] | [9]
inactive: all other assays above

COCC(C)OCC(C)OCC(C)O (configuration not stated)
inactive: all assays above

CC(C)(C)c1csc(-c2cc3cc(OCc4ccccc4CC(=O)O)ccc3o2)n1
not listed: [3]
inactive: all other assays above

CCCCCCCCN(C)CCCCCCCC
active: [5] 30.2 µM
not listed: [9]
inactive: all other assays above

Cc1c2ccccc2c(C)c2c1ccc1ccccc12
active: [1] 8.32 µM | [4] 33.4 µM | [5] 3.55 µM
not listed: [9]
inactive: all other assays above

CCCCCCCCCCCC[N+](C)(C)C
active: [1] 33.4 µM and 22.5 µM
not listed: [3] | [5]
inactive: all other assays above

O=C(O)c1ccccc1C(=O)OCc1ccccc1
not listed: [3]
inactive: all other assays above

Cc1cc(F)ccc1-c1cc(N2CC[C@@H](O)[C@H]2CO)ncc1N(C)C(=O)C(C)(C)c1cc(C(F)(F)F)cc(C(F)(F)F)c1
not listed: [9]
inactive: all other assays above

COc1ccc2cc(S(=O)(=O)N[C@H](CC(=O)N[C@H](Cc3ccc(CN4[C@H](C)CCC[C@@H]4C)cc3)C(=O)N(C)C(C)C)c3ccc4c(c3)OCO4)ccc2c1
active: [3] 11 µM
inactive: all other assays above

Cc1oc2c(NC(=O)c3c(Cl)cccc3Cl)cccc2c1C(C)(C)O
active: [3] 47.6 µM | [7] 27.3 µM
not listed: [9]
inactive: all other assays above

CCCCCCCCOC(=O)c1cc(O)c(O)c(O)c1
not listed: [9]
inactive: all other assays above

CC[C@@H]1C[C@H](N(Cc2cc(C(F)(F)F)cc(C(F)(F)F)c2)C(C)=O)c2cc(C(F)(F)F)ccc2N1C(=O)OC(C)C
not listed: [3] | [9]
inactive: all other assays above

C[C@]12CC[C@@H]3c4ccc(O)cc4CC[C@H]3[C@@H]1CCC2=O
not listed: [5]
inactive: all other assays above

CCCCCCCC[Si](OCC)(OCC)OCC
active: [1] 48.4 µM | [6] 100 µM and 75.6 µM | [10] 162 µM
inactive: [1] | [2] | [4] | [6] | [7] | [8] | [10]

CCCCCCCCCC(=O)O
not listed: [5]
inactive: all other assays above

O=C1c2ccccc2C(=O)N1CCc1noc(-c2ccc(CN3CCCCCC3)s2)n1
not listed: [9]
inactive: all other assays above

CN1C(=O)CC[C@H]1c1cccnc1
not listed: [3] | [5]
inactive: all other assays above

O=C(O)Cn1c(=O)n(Cc2ccc(Br)cc2F)c(=O)c2ccc(Cl)cc21
inactive: all assays above

CCCC(=O)OCCC(C)C
active: [6] 26.8 µM
inactive: all other assays above

CC1=CC(=O)/C(=C(/C)O)C(=O)O1
not listed: [3]
inactive: all other assays above

Clc1ccccc1C(c1ccccc1)(c1ccccc1)n1ccnc1
active: [5] 0.438 µM
not listed: [3] | [9]
inactive: all other assays above

O=c1ccc2ccccc2o1
inactive: all assays above

COc1cc(C(=O)NC2CCN(C)CC2)ccc1Nc1ncc2c(n1)N(C1CCCC1)CC(F)(F)C(=O)N2C
active: [3] 2.26 µM | [6] 1.55 µM | [8] 3.63 µM
inactive: all other assays above

O=C(Nc1ccc(Cl)cc1)Nc1ccc(Cl)c(Cl)c1
not listed: [3] | [9]
inactive: all other assays above

O=c1c(-c2ccc(O)cc2)coc2cc(O)cc(O)c12
not listed: [5]
inactive: all other assays above

O=C1O[C@H]([C@@H](O)CO)C(O)=C1O
not listed: [3] | [5]
inactive: all other assays above

CCCCCCCCCCCO
not listed: [3]
inactive: all other assays above

Cc1ncc(CO)c(CO)c1O
not listed: [5]
inactive: all other assays above

Cc1cc2c(cc1C(F)(F)F)N(C(=O)Nc1ccc(Oc3cccnc3C)nc1)CC2
not listed: [9]
inactive: all other assays above

Oc1ccc2ccccc2c1
inactive: [1] | [2] | [3] | [4] | [6] | [7] | [8] | [9] | [10]
active: [1] 8.89 µM

O=c1[nH]sc2ccccc12
not listed: [3]
inactive: all other assays above

Cc1ccc(C(C)C)cc1
not listed: [9]
inactive: all other assays above

c1ccc2n[nH]nc2c1
not listed: [3] | [5] | [9]
inactive: all other assays above

OCCO
not listed: [1] | [3]
inactive: all other assays above

NCc1cccc(C2CCN(C(=O)c3ccc(C#Cc4ccccc4F)o3)CC2)c1
active: [3] 11 µM | [5] 2.81 µM
not listed: [1] | [9]
inactive: all other assays above

CN(C[C@@H](CC[N+]12CCC(C3CCCCC3)(CC1)CC2)c1ccc(Cl)c(Cl)c1)C(=O)c1cc(C(F)(F)F)cc(C(F)(F)F)c1
not listed: [1] | [9]
inactive: all other assays above

OC12N=C(c3ccccc3)SC1Cc1cc(Cl)ccc12 (configuration not stated)
active: [5] 1.16 µM
not listed: [1] | [3]
inactive: all other assays above

Cc1ccc2oc(CN(Cc3ccccc3)C(=O)Nc3c(F)cc(F)cc3F)c(-c3ccc(Cl)cc3)c2c1
not listed: [1]
inactive: all other assays above
